Hits are enriched below; roughly 6.9% of the tested compounds scored in any of these assays.
Vif-A3G inh: Vif-A3G binding inhibition | Q9HC16 | HeLa A3G-eYFP + Vif (tagged APOBEC3G with the HIV-1 protein that degrades it), YFP fluorescence, overnight | Potency, µM (highest dose often 46.1 µM), for the others: at the top dose activity, negative = active, hits mostly inhibitors | actives 0.076% (n = 410,000) | AID 602310; note: potency is the fitted concentration of half-maximal effect; % is set by controls: 0 for no effect and ±100 for the full control effect; nearly all actives have a fitted effect of over 60% in size
Target sequence (Q9HC16 whole entry, looked up): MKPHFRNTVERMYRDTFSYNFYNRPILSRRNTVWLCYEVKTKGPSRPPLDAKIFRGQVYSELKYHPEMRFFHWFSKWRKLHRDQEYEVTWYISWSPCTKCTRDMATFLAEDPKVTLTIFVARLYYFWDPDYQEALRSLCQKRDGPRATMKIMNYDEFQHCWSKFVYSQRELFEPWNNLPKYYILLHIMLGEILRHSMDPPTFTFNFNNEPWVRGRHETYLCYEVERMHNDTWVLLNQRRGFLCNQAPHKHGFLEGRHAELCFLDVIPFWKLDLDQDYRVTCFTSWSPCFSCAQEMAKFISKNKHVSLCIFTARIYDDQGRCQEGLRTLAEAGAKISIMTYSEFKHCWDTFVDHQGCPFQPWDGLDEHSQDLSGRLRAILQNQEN
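Read-out is eYFP fluorescence (Ex 488/Em 500-530) from Vif-expressing HeLa A3G-eYFP cells; more signal means A3G escaped Vif-mediated degradation. Cells plated overnight, compound pinned in, incubated overnight at 37 deg C.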
Giardia killer: Giardia lamblia killing | Giardia lamblia trophozoite viability | activity change, % at 7.66 µM, hits read low | actives 0.15% (n = 340,000); in the data active = activity change below about -80%; inconclusive = between about -30% and that limit;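 note: parasites exposed to compound for two days anaerobically before the ATP read; % is set by controls: 0 for no effect and ±100 for the full control effect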
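Compounds were tested on trophozoites seeded at 100 cells/well and held 48 hrs at 37 deg C anaerobically. An ATP-based luminescent kit measured the remaining live cells.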
IL1B secr inh: inhibitors of inflammasome signaling (IL-1 beta secretion); THP-1 LPS/ATP IL-1B secretion, AlphaLISA, 16 h; hits give low values; activity change, % at 57.5 µM; actives 4.7% (n = 360,000); in the data active = activity change below about -50%; inconclusive = mostly about -30% to -49%; note: % is set by controls: 0 for no effect and ±100 for the full control effect
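Secreted IL-1B measured by AlphaLISA bead assay after 16 h compound exposure of THP-1 cells; compounds (final up to 57.5 uM) added 1 h before LPS (250 ng/mL) and ATP (1.25 mM) stimulation; lower signal means less secretion.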
MCF10A rerep: induces DNA re-replication in MCF 10a normal breast cells | MCF 10A DNA re-replication, Hoechst nuclear intensity, 48 h | Potency, µM (titrated, usually from 46.1 µM), for inactives: at the top dose activity, positive = re-replication, hits mostly activators | actives 2.9% (n = 350,000) | AID 624296; note: potency is the fitted concentration of half-maximal effect; % of control where 0% means no effect; nearly all actives have a fitted effect of over 50% in size
Vif-APOBEC3F blk: Vif-A3F binding inhibition; HeLa A3F-eYFP + Vif (tagged APOBEC3F with the HIV-1 protein that degrades it), YFP fluorescence increase; Potency, µM (doses to about 46.1 µM), without a hit: at the top dose activity, negative = active; actives 0.2% (n = 390,000); note: potency is the fitted concentration of half-maximal effect; % of control where 0% means no effect; nearly all actives have a fitted effect of over 65% in size
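Fluorescence increase (Ex 488/Em 500-530) after overnight compound treatment at 37 deg C flags inhibition of Vif-driven A3F-eYFP loss in stable HeLa A3F-eYFP/Vif cells seeded overnight beforehand.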
SW480 rerep: DNA re-replication induction in SW480 cells; AID 624297; Potency, µM (titrated, usually from 46.1 µM), without a hit: at the top dose re-replication activation, usual class: activators; actives 1.8% (n = 340,000); SW480 DNA re-replication, Hoechst DNA content imaging, 48 h; note: potency is the fitted concentration of half-maximal effect; % of control where 0% means no effect; nearly all actives have a fitted effect of over 55% in size
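Image-based read-out: total Hoechst fluorescence of nuclei (405 nm excitation, 500-530 nm emission), with hits raising the fraction of high-intensity nuclei. SW480 colon cells incubated 48 hr with compounds at 37 C.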
Numbers without * were called inactive; ? = inconclusive; · = no result given. Unless noted, calls come from the whole dose curve; as a rule, active = well fitted curve in the direction sought with a large enough effect; inconclusive = small, poorly fitted or top-dose-only effect, or another doubt; inactive = no such curve, though single readings can be large; an effect the other way counts as inactive or inconclusive.

SMILES	Vif-A3G inh	Giardia killer	IL1B secr inh	MCF10A rerep	Vif-APOBEC3F blk	SW480 rerep
Cc1nn(C)c(C)c1NC(=O)COc1ccc(F)cc1Br	1%	4	3	16%	-4%	-7%
Nc1c(C(=O)OCC(=O)Nc2ccc(Cl)cc2[N+](=O)[O-])[nH]c(=O)[nH]c1=O	4%	-10	-3	23µM*	-6%	-2%
Cc1nn2cc(-c3cccc(Cl)c3)cnc2c1Cl	-26%	-17	14	9.2µM*	-10%	6.5µM*
CC(C)c1cnc2c(c1SCC(=O)NCc1ccccc1Cl)c(=O)n(C)c(=O)n2C	1%	·	·	·	1%	·
COCCNC(=O)C(OC(=O)CC1Sc2ccccc2NC1=O)c1ccncc1 (stereo not given)	-4%	-15	33	4.6µM*	-10%	3.7µM*
CCC(=O)Nc1nonc1-c1nc2ccccc2n1Cc1cccc2ccccc12	?	2	6	0.37µM*	-2%	7.3µM*
Cc1ccc2oc(-c3cccc(NC(=S)NC(=O)/C=C/c4ccco4)c3)nc2c1	?	-3	25	9.2µM*	-11%	?
COc1ccccc1NS(=O)(=O)c1cccc(NC(=O)c2ccc3ccccc3n2)c1	-5%	8	14	-33%	-24%	-60%
Cc1cccc2c(C(=O)N3CCCCC3)cc(-c3ccccc3)nc12	-4%	-2	-14	?	-12%	?
O=C(CSc1ncnc2ccccc12)NCc1ccco1	-7%	-19	2	-5%	·	0%
O=C(Nc1ccccc1N1CCCCC1)c1cccc(Cl)c1	1%	3	13	21µM*	3%	0%
Cc1ccc(C)c(OCCn2c(CCNC(=O)C3CCCCC3)nc3ccccc32)c1	-1%	3	·	·	·	·
CC(C)[C@@H]1CC[C@@H](C)C[C@H]1OC(=O)C[n+]1cc(-c2ccc(Cl)cc2)n2c1CCCCC2	-1%	-4	·	?	-16%	?
Cc1ccc2cc(C)c3nnc(SCC(=O)NCc4ccco4)n3c2c1	-1%	-1	-21	18%	0%	0%
CC[C@@]12CCCN3CCc4c(n(c5ccccc45)C(=O)C1)[C@H]32	·	·	·	?	·	11µM*
O=C(NCCc1ccc(Cl)cc1)C(=O)NCC(c1ccco1)S(=O)(=O)c1ccc(Cl)cc1 (stereo not given)	-3%	·	·	·	-25%	·
Cc1noc(C)c1CSCC(=O)Nc1cccc(C(F)(F)F)c1	-1%	-2	11	18µM*	-6%	-6%
O=C(NCc1cccnc1)C1CC(c2ccc(Cl)c(Cl)c2)=NO1 (stereo not given)	-27%	-27	34	9.2µM*	-6%	14%
C(=C\c1ccco1)/C1=NN(c2ccccc2)C(c2ccco2)C1 (stereo not given)	?	0	-7	2.1µM*	25µM*	2.3µM*
O=C(Nc1ccc(S(=O)(=O)Nc2cnc3ccccc3n2)cc1)c1ccc(F)cc1	0%	-11	41	-5%	?	7.3µM*
CC[C@@H]1C(c2ccccc2)=NN(c2ccc(Br)cc2)[C@H]1C(=O)N1CCOC1=O	-3%	?	?	9.2µM*	7%	12%
COc1ccc(N(C)C(=O)c2ccc3c(Cl)c4c(nc3c2)CCCC4)c(OC)c1	-4%	?	?	?	-8%	8%
O=C(COC(=O)c1cc([N+](=O)[O-])ccc1N1CCOCC1)c1ccc(F)cc1	-2%	23	22	0%	8%	4%
CC(C)=NNC(=O)c1c(O)c2ccccc2[nH]c1=O	-5%	-4	-12	9.2µM*	-5%	11%
COc1cc(N/N=C(\C)c2ccc(O)c(C)c2)nc(-c2ccccc2)n1	-20%	-9	-59*	?	5%	?
SMILES	Vif-A3G inh	Giardia killer	IL1B secr inh	MCF10A rerep	Vif-APOBEC3F blk	SW480 rerep
CCc1cccc(NC(=O)c2cc3c(=O)oc4ccc(C)cc4c3s2)c1	3%	·	·	·	0%	·
COCc1cc(=O)[nH]c(SCCS(=O)(=O)c2ccc(Cl)cc2Cl)n1	-27%	12	-28	16µM*	0%	16%
COc1ccc(CNC(=O)c2cc3cccc4c3n2CC(C)S4)cc1OC (stereo not given)	2%	·	·	·	-1%	·
O=C(N/N=C/c1ccccc1[N+](=O)[O-])c1ccc2nc[nH]c2c1	-3%	-26	-16	-2%	4%	0%
COc1ccccc1CNC(=O)CCSCc1cccc(Cl)c1	1%	9	-72*	13%	-14%	-8%
COc1cc2c(cc1OC)CN(c1ccc(F)cc1[N+](=O)[O-])CC2	2%	-8	-67*	-9%	11%	-11%
O=C1/C(=C/c2ccco2)SC(=S)N1CC1CCCO1 (stereo not given)	0%	5	·	-8%	4%	?
Cc1ccc(CNC(=O)c2ccc3c(c2)N(Cc2cccc(C)c2)C(=O)CS3)cc1	-6%	·	·	·	1%	·
C=CCn1c(C)cc(C(=O)CSc2nc3ccccc3c(=O)[nH]2)c1C	-12%	-18	-19	?	0%	2%
N#Cc1ccc2c(=O)n(-c3ccccc3)sc2c1	0%	·	24	·	-9%	·
O=C(C1=C[C@@H](C2CCCCC2)C[C@@H](OCc2ccc(CO)cc2)O1)N1CCOCC1	-1%	3	-11	6%	-14%	0.18µM*
COc1ccc(/C=C/CN2CCN(Cc3ccccc3)C(CCO)C2)cc1 (stereo not given)	1%	-13	-8	5%	-7%	?
Cc1ccc(-c2cc(-c3ccco3)c3c(N)c(C(=O)NN)oc3n2)cc1	?	5	0	7.3µM*	11µM*	21µM*
COc1cc2c(cc1OC)C(c1cc(Br)ccc1F)N(C(=O)CCl)CC2 (stereo not given)	?	-11	-71*	3.3µM*	1%	14%
CCc1ccccc1NC(=O)C(CC)Sc1nc2cc3c(cc2c(=O)n1Cc1ccco1)OCO3 (stereo not given)	2%	-21	7	6.5µM*	-26%	15µM*
CCc1nc2cccnc2n1-c1ccc(CC(=O)Nc2ccc(C)cc2)cc1	3%	·	·	·	-5%	·
O=C(Nc1ccc(-c2csc(Nc3cccc(C(F)(F)F)c3)n2)cc1)c1ccccc1	?	-6	89	18µM*	?	?
